The target of the first test is T1, Tyrosyl-tRNA synthetase, putative (Trypanosoma cruzi (strain CL Brener)) (UniProt Q4DSP6).
T1 sequence (whole entry): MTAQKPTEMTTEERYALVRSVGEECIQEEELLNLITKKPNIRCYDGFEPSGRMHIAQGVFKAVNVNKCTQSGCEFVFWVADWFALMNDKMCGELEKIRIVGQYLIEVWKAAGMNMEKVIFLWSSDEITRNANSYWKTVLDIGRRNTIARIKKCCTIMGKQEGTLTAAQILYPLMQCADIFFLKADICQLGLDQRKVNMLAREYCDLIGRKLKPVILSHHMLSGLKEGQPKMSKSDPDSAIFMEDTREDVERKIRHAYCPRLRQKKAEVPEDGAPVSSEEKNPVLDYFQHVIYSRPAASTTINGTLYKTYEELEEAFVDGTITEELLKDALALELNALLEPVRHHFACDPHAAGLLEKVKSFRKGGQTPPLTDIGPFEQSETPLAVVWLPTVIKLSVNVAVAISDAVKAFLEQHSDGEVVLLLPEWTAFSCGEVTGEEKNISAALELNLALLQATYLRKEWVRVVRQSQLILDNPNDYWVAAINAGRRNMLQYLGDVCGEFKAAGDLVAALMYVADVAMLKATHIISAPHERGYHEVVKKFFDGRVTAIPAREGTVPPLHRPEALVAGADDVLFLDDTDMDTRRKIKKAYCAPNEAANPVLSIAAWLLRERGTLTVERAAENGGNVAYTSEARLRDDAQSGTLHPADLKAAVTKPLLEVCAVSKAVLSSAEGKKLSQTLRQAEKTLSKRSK
Put plainly: Trypanosoma cruzi tyrosyl tRNA synthetase (TcYRS) _High Tyrosine SOP. It is filed as functional. More on the design: scale not given: in the data most compounds retested in dose-response had high values. As to conditions: 30 µM.
In the case of `COCCc1ncc(CN2CCC(Oc3ccccc3C)CC2)cn1`, the Percent Effect amounted to 6.35%.
As to `COCCCN1CC2(CCCCN2C(=O)c2ccsc2)CC1=O` (stereo not given), the Percent Effect was 0%.
As to `CCc1nc(C2CCCN2CCn2cncn2)no1` (stereo not given), the Percent Effect was found to be 1.96%.
For `O=C(NCCOc1ccc(Cl)cc1)N1CCS(=O)(=O)CC1`, the Percent Effect was -0.478%.
On the same count and under the same terms, for `COC(=O)CC(c1ccccc1)c1oc(C)cc(=O)c1O` (stereo not given) the value was 1.6%.
On the same count and under the same terms, in the case of `COc1ncccc1CNC(=O)c1cccc(C)n1` it was 6.22%; in that of `CC(C)CN(Cc1nc2c(cnn2C)c(=O)[nH]1)C(C)C`, 5.26%.
On to `CC(C)C(=O)N1CCC2(CCCN(CCOc3ccccc3)C2)C1` (stereo not given), for which the Percent Effect was determined as 2.9%.
Consider `Cc1ccc(-c2nc(CCNC(=O)NC3CCN(C)CC3)co2)cc1`, for which the Percent Effect amounted to 3.68%.
As to `COc1ccc(CNCc2ccnc(N3CCCCC3)c2)cc1OC`, the Percent Effect worked out at 3.35%.
The same measure, in the same setting: in the case of `COc1ccc(CC(=O)N2C[C@@H]3COC[C@]3(CN(C)C)C2)cc1` it was -26.8%; in that of `CC(=O)N1N=C(c2ccccc2)OC1C(=O)NCCc1cccc(Cl)c1` (stereo not given), 0%; in that of `Cc1cnn(CC2CN(CC(=O)N(C)Cc3cccs3)CCO2)c1` (stereo not given), 2.63%.
Regarding `O=C(CC1CCCC1)N1C[C@@H]2CCN(c3cccnc3)C[C@@H]2C1`, the Percent Effect stood at 2.9%.
On to `COc1ccc(CN2CCC3(CC(Nc4ccncn4)C3)C2)c(OC)c1` (stereo not given), for which the Percent Effect stood at 5.29%.
For `Cc1nn(C)c(N(C)C)c1CNCCNS(C)(=O)=O`, the Percent Effect came to 7.18%.
As to `Cc1cc(-c2nn(C)c(Cl)c2CN2Cc3ccccc3C(O)C2)no1` (stereo not given), the Percent Effect is 3.72%.
As for `CCc1nnc(CN2CCCC(c3cc(C(F)(F)F)[nH]n3)C2)o1` (stereo not given), the Percent Effect is 1.58%.
Take `CC[C@@H]1N(Cc2ccsc2)CCC[C@]12CCC(=O)N2CCOC`: the Percent Effect was 7.73%.
As for `CC(c1nc(C2CC2)no1)N1CCN(Cc2ccsc2)CC1` (stereo not given), the Percent Effect was found to be 4.31%.
Regarding `COc1cccc(OC)c1C(=O)N1CCN(c2ccccc2F)CC1`, the Percent Effect is 0%.
`O=C(NCC1CC1)C1=NOC2(CCN(S(=O)(=O)c3cccs3)C2)C1` (stereo not given): the Percent Effect was -0.526%.
Same read-out and setting: for `Cc1ncc(S(C)(=O)=O)c(C2CCCNC2)n1` (stereo not given) the value was 6.92%; for `O=C(NCCc1cccnc1)N1CCCC1c1ccsc1` (stereo not given), 5.26%.
The same measure, in the same setting: for `CNC(=O)[C@@H]1C[C@H]2CN(Cc3ccco3)C[C@H]2N1C` the value was 9.66%; for `Cc1ccc(Oc2ccc(NC(=O)NCC3CCOC3)cn2)cc1C` (stereo not given), 4.31%; for `O=C(Cc1n[nH]c2ccccc12)N1CCC(Nc2cccnn2)CC1`, 5.88%.
In the case of `Cc1cc(C2CCCN(C(=O)c3c(C)nn4cccnc34)C2)n[nH]1` (stereo not given), the Percent Effect worked out at 2.63%.
Turning to `CC(C)c1nc(C2CCCN2CC(=O)Nc2nncs2)no1` (stereo not given), the Percent Effect is 5.79%.
Same read-out and setting: in the case of `CCn1ccnc1CN1CCN(CC(O)c2ccccc2)CC1` (stereo not given) it was 1.44%; in that of `CO[C@@H]1CCN(C(=O)c2ccccn2)[C@H]1Cc1ccccc1`, 8.7%; in that of `Cc1noc(C(C)C)c1C(=O)NCCN1CCCCCC1=O`, 6.86%.
Turning to `Cc1noc(C)c1CC(=O)OCC(=O)N1CCc2sccc2C1`, the Percent Effect stood at 6.84%.
On to `COCc1nc(C(=O)N2CCCC(n3cccn3)C2)cs1` (stereo not given), for which the Percent Effect was 2.94%.
On the same count and under the same terms, in the case of `COCCN1CCCN(C(=O)NC(C)Cn2ccnc2)CC1` (stereo not given) it was 0%; in that of `CC(C)(C)n1ncc2c1NC(=O)CC2c1ccsc1` (stereo not given), 4.79%.
In the case of `O=C(NCCO)c1ccn(-c2ccc3ccccn23)n1`, the Percent Effect was determined as 11.1%.
As for `COc1ncccc1CNC(=O)c1cccnc1O`, the Percent Effect worked out at 11%.
`CCc1cc(O)nc(C2CCCN2C(=O)c2cc(C)no2)n1` (stereo not given): the Percent Effect was -2.12%.
In the case of `O=C(NC[C@]1(O)CN(Cc2ccccc2F)C[C@H]1O)c1ccccn1`, the Percent Effect is 4.23%.

The next test has as its target T1, Tyrosyl-tRNA synthetase, putative (Trypanosoma cruzi (strain CL Brener)). Put plainly: Trypanosoma cruzi tyrosyl tRNA synthetase (TcYRS) SOP. As to conditions: 30 µM. More on the design: scale not given: direction of the effect not stated beside the values. It is filed as functional.
Take `COCCc1ncc(CN2CCC(Oc3ccccc3C)CC2)cn1`: the Percent Effect stood at 20%.
For `COCCCN1CC2(CCCCN2C(=O)c2ccsc2)CC1=O` (stereo not given), the Percent Effect is 7.5%.
Regarding `CCc1nc(C2CCCN2CCn2cncn2)no1` (stereo not given), the Percent Effect turned out to be 7.06%.
Regarding `O=C(NCCOc1ccc(Cl)cc1)N1CCS(=O)(=O)CC1`, the Percent Effect was found to be 10.8%.
Turning to `COC(=O)CC(c1ccccc1)c1oc(C)cc(=O)c1O` (stereo not given), the Percent Effect is 0%.
Still for that read-out and setting: in the case of `COc1ncccc1CNC(=O)c1cccc(C)n1` it was 22.9%; in that of `CC(C)CN(Cc1nc2c(cnn2C)c(=O)[nH]1)C(C)C`, 18.1%.
Still for that read-out and setting: for `CC(C)C(=O)N1CCC2(CCCN(CCOc3ccccc3)C2)C1` (stereo not given) the value was 10%; for `Cc1ccc(-c2nc(CCNC(=O)NC3CCN(C)CC3)co2)cc1`, 5.13%.
Take `COc1ccc(CNCc2ccnc(N3CCCCC3)c2)cc1OC`: the Percent Effect worked out at 1.21%.
`COc1ccc(CC(=O)N2C[C@@H]3COC[C@]3(CN(C)C)C2)cc1`: the Percent Effect is -43.6%.
On the same count and under the same terms, for `CC(=O)N1N=C(c2ccccc2)OC1C(=O)NCCc1cccc(Cl)c1` (stereo not given) the value was 10%.
Still for that read-out and setting: in the case of `Cc1cnn(CC2CN(CC(=O)N(C)Cc3cccs3)CCO2)c1` (stereo not given) it was 2.56%.
Turning to `O=C(CC1CCCC1)N1C[C@@H]2CCN(c3cccnc3)C[C@@H]2C1`, the Percent Effect was 0%.
Turning to `COc1ccc(CN2CCC3(CC(Nc4ccncn4)C3)C2)c(OC)c1` (stereo not given), the Percent Effect came out at 7.5%.
For `Cc1nn(C)c(N(C)C)c1CNCCNS(C)(=O)=O`, the Percent Effect is 20.5%.
On the same count and under the same terms, in the case of `Cc1cc(-c2nn(C)c(Cl)c2CN2Cc3ccccc3C(O)C2)no1` (stereo not given) it was 4.88%; in that of `CCc1nnc(CN2CCCC(c3cc(C(F)(F)F)[nH]n3)C2)o1` (stereo not given), -2.56%; in that of `CC[C@@H]1N(Cc2ccsc2)CCC[C@]12CCC(=O)N2CCOC`, 7.5%.
With `CC(c1nc(C2CC2)no1)N1CCN(Cc2ccsc2)CC1` (stereo not given), the Percent Effect was determined as 8.43%.
Regarding `COc1cccc(OC)c1C(=O)N1CCN(c2ccccc2F)CC1`, the Percent Effect is -5%.
On the same count and under the same terms, for `O=C(NCC1CC1)C1=NOC2(CCN(S(=O)(=O)c3cccs3)C2)C1` (stereo not given) the value was -2.56%.
For the compound `Cc1ncc(S(C)(=O)=O)c(C2CCCNC2)n1` (stereo not given), the Percent Effect is 12.2%.
Same read-out and setting: in the case of `O=C(NCCc1cccnc1)N1CCCC1c1ccsc1` (stereo not given) it was 22.9%.
For the compound `CNC(=O)[C@@H]1C[C@H]2CN(Cc3ccco3)C[C@H]2N1C`, the Percent Effect turned out to be 12.5%.
With `Cc1ccc(Oc2ccc(NC(=O)NCC3CCOC3)cn2)cc1C` (stereo not given), the Percent Effect amounted to 20.5%.
Still for that read-out and setting: for `O=C(Cc1n[nH]c2ccccc12)N1CCC(Nc2cccnn2)CC1` the value was 11.8%; for `Cc1cc(C2CCCN(C(=O)c3c(C)nn4cccnc34)C2)n[nH]1` (stereo not given), 5.13%.
As to `CC(C)c1nc(C2CCCN2CC(=O)Nc2nncs2)no1` (stereo not given), the Percent Effect was 15.4%.
The same measure, in the same setting: in the case of `CCn1ccnc1CN1CCN(CC(O)c2ccccc2)CC1` (stereo not given) it was 6.02%; in that of `CO[C@@H]1CCN(C(=O)c2ccccn2)[C@H]1Cc1ccccc1`, 10%; in that of `Cc1noc(C(C)C)c1C(=O)NCCN1CCCCCC1=O`, 16.5%.
`Cc1noc(C)c1CC(=O)OCC(=O)N1CCc2sccc2C1`: the Percent Effect was 23.1%.
`COCc1nc(C(=O)N2CCCC(n3cccn3)C2)cs1` (stereo not given): the Percent Effect is 16.5%.
Regarding `COCCN1CCCN(C(=O)NC(C)Cn2ccnc2)CC1` (stereo not given), the Percent Effect was 18.8%.
For the compound `CC(C)(C)n1ncc2c1NC(=O)CC2c1ccsc1` (stereo not given), the Percent Effect is 9.76%.
`O=C(NCCO)c1ccn(-c2ccc3ccccn23)n1`: the Percent Effect is -2.56%.
Same read-out and setting: in the case of `COc1ncccc1CNC(=O)c1cccnc1O` it was 22.9%; in that of `CCc1cc(O)nc(C2CCCN2C(=O)c2cc(C)no2)n1` (stereo not given), 5%; in that of `O=C(NC[C@]1(O)CN(Cc2ccccc2F)C[C@H]1O)c1ccccn1`, 15%.

Source of the values: ChEMBL document CHEMBL3988442, “University of Dundee, Small-Polar-MMV Screening Library” (2021).
